{"source": "PubChem BioAssay AID372", "about": "(MTDP, 2006)", "note": "About 770 (0.77%) of roughly 100,000 compounds were called active. Cut-off read from the data, not from the text of the source: active = inhibition above about 50%; inactive = the rest. This excerpt belongs to a sample that is enriched for actives.", "data": [{"molecular_target": "Gag-Pol polyprotein (Human immunodeficiency virus type 1 group M subtype B (isolate HXB2)) (UniProt P04585)", "assay": "RNase H inhibition, HIV 1 Gag Pol polyprotein, FRET biochemical assay, screening (AID 372)", "settings": "HIV-1 RT RNase H, FRET RNA/DNA substrate fluorescence; at 10 µM; hits give high values", "values": [{"smiles": "Cc1ccccc1C(=O)NC(=S)Nc1ccc2c3c(cccc13)CC2", "inhibition": "21% (inactive)"}, {"smiles": "O=C1S/C(=C/c2ccc(Br)cc2)C(=O)N1c1ccccc1", "inhibition": "0% (inactive)"}, {"smiles": "Cc1ccc(C(=O)c2cccc(C(=O)c3ccc(C)cc3)c2)cc1", "inhibition": "7% (inactive)"}, {"smiles": "CC1=C(C(=O)OC2CCCCCC2)C(c2ccccc2I)NC(=O)N1C", "note": "(stereo unspecified)", "inhibition": "52% (active)"}, {"smiles": "Cc1ccc(CN2CCN(/N=C\\c3ccccc3)CC2)cc1", "inhibition": "8% (inactive)"}, {"smiles": "CCOC(=O)COc1ccc(C=O)cc1OCC", "inhibition": "0% (inactive)"}, {"smiles": "COc1ccc(-n2cccc2/C=C2\\C(=O)NC(=S)N(c3ccc(Br)cc3)C2=O)cc1", "inhibition": "32% (inactive)"}, {"smiles": "CCOc1ccc(N2C(=O)NC(=O)/C(=C\\c3ccc(Br)o3)C2=O)cc1", "inhibition": "1% (inactive)"}, {"smiles": "CC(C)(C)c1ccc(CNc2cc(N3CCOCC3)ccc2[N+](=O)[O-])cc1", "inhibition": "0% (inactive)"}, {"smiles": "CCOc1ccc(N2C(=O)/C(=C/c3ccc(-c4ccccc4C(=O)O)o3)C(=O)NC2=S)cc1", "inhibition": "15% (inactive)"}, {"smiles": "Cc1cc(/C=C2/C(=O)NC(=O)N(Cc3ccco3)C2=O)c(C)n1-c1ccc([N+](=O)[O-])cc1", "inhibition": "14% (inactive)"}, {"smiles": "O=C(O)c1cc(Br)ccc1N=Cc1ccc2c(c1)OCO2", "inhibition": "8% (inactive)"}, {"smiles": "O=S(=O)(Nc1ccccc1C(F)(F)F)c1ccccc1", "inhibition": "4% (inactive)"}, {"smiles": "O=C(O)/C=C\\C(=O)N/N=C/c1ccccc1", "inhibition": "4% (inactive)"}, {"smiles": "O=C(Cc1ccccc1)Nc1ccc(C(=O)Nc2ccc(Cl)cc2Cl)cc1", "inhibition": "59% (active)"}, {"smiles": "O=C1c2ccccc2C(=O)c2c(O)c([N+](=O)[O-])cc(O)c21", "inhibition": "20% (inactive)"}, {"smiles": "Cc1ccc(-c2nc3ccccc3o2)cc1NC(=O)COc1ccc(Cl)cc1", "inhibition": "9% (inactive)"}, {"smiles": "Cn1c(-c2nc3ccccc3n2C)nc2ccccc21", "inhibition": "13% (inactive)"}, {"smiles": "O=c1[nH]c(O)c(/C=C2\\C=Nc3ccccc32)[nH]1", "inhibition": "0% (inactive)"}, {"smiles": "COc1ccc(S(=O)(=O)n2nnc3ccccc32)cc1OC", "inhibition": "2% (inactive)"}, {"smiles": "Cc1nc(-c2ccccc2)sc1C(=O)Nc1ccc(-c2cn3ccccc3n2)cc1", "inhibition": "6% (inactive)"}, {"smiles": "Cc1ccc(-c2nc3cc(Cl)ccc3o2)cc1NC(=O)Cc1ccccc1", "inhibition": "55% (active)"}, {"smiles": "COc1cc(C=O)ccc1OCCOc1ccc(Cl)cc1", "inhibition": "7% (inactive)"}, {"smiles": "COc1cc(C(=O)N/C(=C/c2cccc([N+](=O)[O-])c2)C(=O)Nc2ccc(C)cc2)cc(OC)c1OC", "inhibition": "7% (inactive)"}, {"smiles": "Oc1ccc(Cl)cc1-c1cc(-c2ccc(Cl)cc2)n[nH]1", "inhibition": "0% (inactive)"}, {"smiles": "O=C(/C=C/c1ccco1)Nc1nc2ccc(Br)cc2s1", "inhibition": "59% (active)"}, {"smiles": "CC1=C(C(=O)OCC(C)C)C(c2cccc(O)c2)C2=C(CC(c3ccc(Cl)cc3)CC2=O)N1", "note": "(stereo unspecified)", "inhibition": "21% (inactive)"}, {"smiles": "CCOC(=O)c1c(C)oc2ccc(OC(=O)c3ccc(C)cc3)cc12", "inhibition": "0% (inactive)"}, {"smiles": "O=C(COc1ccccc1[N+](=O)[O-])N/N=C/c1cc(I)ccc1O", "inhibition": "5% (inactive)"}, {"smiles": "C=CCN1C(=O)/C(=C/c2ccc(N(C)C)cc2)SC1=S", "inhibition": "17% (inactive)"}, {"smiles": "COc1ccc(CNC(=O)CN(c2ccccc2OC)S(=O)(=O)c2ccccc2)cc1", "inhibition": "9% (inactive)"}, {"smiles": "c1ccc(CCCN2CCN(Cc3cccnc3)CC2)cc1", "inhibition": "5% (inactive)"}, {"smiles": "O=C1c2ccc(-c3nc4ccccc4c(=O)o3)cc2C(=O)N1c1cccc(I)c1", "inhibition": "0% (inactive)"}, {"smiles": "S=C(Nc1cccc2ccccc12)N1CCN(C(c2ccccc2)c2ccccc2)CC1", "inhibition": "5% (inactive)"}, {"smiles": "O=C1CS/C(=N/N=C/c2ccc(-c3ccc(Br)cc3)o2)N1", "inhibition": "14% (inactive)"}, {"smiles": "Cc1ccc(C(=O)Nc2ccc3oc(-c4c(F)c(F)c(F)c(F)c4F)nc3c2)cc1", "inhibition": "52% (active)"}, {"smiles": "COc1ccc(OC)c(/C=C2\\C(=O)NC(=S)N(c3ccc(Br)cc3)C2=O)c1", "inhibition": "12% (inactive)"}, {"smiles": "O=C1NC(=Nc2cccc(Cl)c2Cl)S/C1=C\\c1ccc(O)cc1", "inhibition": "12% (inactive)"}, {"smiles": "CCN(CC)c1ccc(C(NC(C)=O)NC(C)=O)cc1", "inhibition": "0% (inactive)"}, {"smiles": "O=C1NC(=O)C(=Cc2cccn2-c2ccccc2)C(=O)N1", "inhibition": "29% (inactive)"}, {"smiles": "CCOc1ccccc1N=C1C(=O)Nc2ccc([N+](=O)[O-])cc21", "inhibition": "2% (inactive)"}, {"smiles": "COc1cc(NC(=O)c2cccc(Cl)c2)ccc1NC(=O)c1cc2ccccc2o1", "inhibition": "34% (inactive)"}, {"smiles": "COc1cc(/C=C2\\C(=O)N(c3nc(-c4ccc(Cl)cc4)cs3)N=C2C)cc(OC)c1OC", "inhibition": "45% (inactive)"}, {"smiles": "CCC(C)NC(=O)CSCc1ccccc1Cl", "note": "(stereo unspecified)", "inhibition": "0% (inactive)"}, {"smiles": "O=C(Nc1ccccc1-c1ccccc1)c1ccc2c(c1)C(=O)N(c1ccccc1-c1ccccc1)C2=O", "inhibition": "17% (inactive)"}, {"smiles": "O=C(O)Cn1cc(/C=C2/C(=O)NC(=O)N(c3ccccc3F)C2=O)c2ccccc21", "inhibition": "10% (inactive)"}, {"smiles": "Cc1cc(OCC(=O)O)c2c(C)c(Cc3ccccc3)c(=O)oc2c1", "inhibition": "4% (inactive)"}, {"smiles": "Cc1ccc(/C=N/NC(=O)Cc2ccc(Cl)cc2)o1", "inhibition": "7% (inactive)"}, {"smiles": "O=C(N/N=C\\c1cc(Br)ccc1O)c1cnccn1", "inhibition": "7% (inactive)"}, {"smiles": "CCOc1ccc(C(=O)Nc2ccc(-c3nc4ccc(C)cc4o3)cc2)cc1Cl", "inhibition": "59% (active)"}, {"smiles": "COc1cc(CN2CCN(Cc3ccc4c(c3)OCO4)CC2)c([N+](=O)[O-])cc1OC", "inhibition": "6% (inactive)"}, {"smiles": "Cc1cc(=O)oc2cc(OC(=O)CCCOc3ccc(Cl)cc3Cl)ccc12", "inhibition": "18% (inactive)"}, {"smiles": "COc1cc(/C=C2\\SC(=S)N(NC(=O)c3ccccc3Br)C2=O)ccc1O", "inhibition": "18% (inactive)"}, {"smiles": "COc1ccc(C(=O)NC(=S)Nc2cc(-c3nc4ccccc4s3)ccc2Cl)cc1OC", "inhibition": "10% (inactive)"}, {"smiles": "COc1ccc(NC(=O)c2ccc(C)c([N+](=O)[O-])c2)cc1", "inhibition": "6% (inactive)"}, {"smiles": "CCCC(=O)Nc1c(C)ccc2nsnc12", "inhibition": "0% (inactive)"}, {"smiles": "Cc1c(Cl)cccc1-c1ccc(/C=N/N=C2\\NC(=O)CS2)o1", "inhibition": "55% (active)"}, {"smiles": "CCOC(=O)C1=C(C)N=c2s/c(=C\\c3ccc(-c4cc(C)c(C)c([N+](=O)[O-])c4)o3)c(=O)n2C1c1ccc2c(c1)OCO2", "note": "(stereo unspecified)", "inhibition": "50% (active)"}, {"smiles": "O=C(Cc1ccccc1)Nc1ccc2nn(-c3ccc(Cl)cc3)nc2c1", "inhibition": "37% (inactive)"}, {"smiles": "CC(=O)N/C(=C\\c1ccccc1)C(=O)NCC(=O)O", "inhibition": "6% (inactive)"}, {"smiles": "O=C1OC(/C=C/c2ccccc2)=NC/1=C/c1ccc(-c2ccc3c(c2)C(=O)NC3=O)o1", "inhibition": "33% (inactive)"}, {"smiles": "NC(=O)c1c(N)sc2c1CCCCCCCCCC2", "inhibition": "28% (inactive)"}, {"smiles": "Clc1cccc(Cl)c1OCCCN1CCCCC1", "inhibition": "2% (inactive)"}, {"smiles": "O=C(/C=C/c1ccc(-c2ccccc2[N+](=O)[O-])o1)Nc1ccc(-c2nc3ccccc3o2)cc1", "inhibition": "45% (inactive)"}, {"smiles": "C=CCOC(=O)C1=C(C)N(CC)C(=O)NC1c1ccc(Br)cc1", "note": "(stereo unspecified)", "inhibition": "4% (inactive)"}, {"smiles": "O=C(Cc1ccc(Cl)cc1)Nc1ccc2oc(-c3ccc(Cl)cc3)nc2c1", "inhibition": "29% (inactive)"}, {"smiles": "O=C(Cn1cc(/C=C2/C(=O)NC(=S)N(c3cccc(Cl)c3)C2=O)c2ccccc21)Nc1ccccc1", "inhibition": "55% (active)"}, {"smiles": "O=[N+]([O-])c1ccc(C2Nc3c(cccc3[N+](=O)[O-])C3C=CCC32)cc1", "note": "(stereo unspecified)", "inhibition": "35% (inactive)"}, {"smiles": "COc1cccc(NC(=O)Nc2nnc(-c3ccccc3SCc3ccccc3F)s2)c1", "inhibition": "23% (inactive)"}, {"smiles": "O=C1NC(=S)S/C1=C\\c1ccccc1OCCOc1ccccc1Cl", "inhibition": "46% (inactive)"}, {"smiles": "Cc1ccc(N=Cc2c(O)n(Cc3ccccc3)c(=O)[nH]c2=O)cc1", "inhibition": "46% (inactive)"}, {"smiles": "COC(=O)c1ccccc1NC(=O)COc1ccc(Cl)cc1C", "inhibition": "4% (inactive)"}, {"smiles": "COc1cc([N+](=O)[O-])ccc1-c1ccc(/C=C2\\C(=O)N(c3ccc(C(=O)O)cc3)N=C2C)o1", "inhibition": "26% (inactive)"}, {"smiles": "Cc1ccccc1-c1nc2cc(NC(=O)Cc3ccc(Cl)cc3)ccc2o1", "inhibition": "30% (inactive)"}, {"smiles": "Cc1ccc2nc3c(N)c(Cl)cc4c3c(c2c1)-c1ccccc1C4=O", "inhibition": "56% (active)"}, {"smiles": "O=C1NC(=Nc2ccc(O)cc2)S/C1=C/C(Cl)=C/c1ccc([N+](=O)[O-])cc1", "inhibition": "0% (inactive)"}, {"smiles": "Cc1ccnc(NC(=O)c2cc(-c3ccc(C)c(C)c3)nc3ccccc23)c1", "inhibition": "4% (inactive)"}, {"smiles": "COc1cc(NC(=S)NC(=O)c2cccc(F)c2)ccc1NC(=O)c1cc2ccccc2o1", "inhibition": "58% (active)"}, {"smiles": "COc1ccc(CCC(=O)Nc2sc3c(c2C(N)=O)CCCCCC3)cc1", "inhibition": "12% (inactive)"}, {"smiles": "CN1CCN(C2=NC(=O)/C(=C/c3ccc4c(c3)OCO4)S2)CC1", "inhibition": "8% (inactive)"}, {"smiles": "O=P(CCCO)(c1ccc(Cl)cc1)c1ccc(Cl)cc1", "inhibition": "1% (inactive)"}, {"smiles": "CCOCCOC(=O)C1=C(C)N(CC)C(=O)NC1c1ccc([N+](=O)[O-])cc1", "note": "(stereo unspecified)", "inhibition": "0% (inactive)"}, {"smiles": "Brc1cccc(-c2nc(-c3cccnc3)no2)c1", "inhibition": "28% (inactive)"}, {"smiles": "COc1ccc(C(=O)NC(=S)Nc2ccc(S(=O)(=O)N=C(N)N)cc2)cc1", "inhibition": "2% (inactive)"}, {"smiles": "CC(C)(C)c1ccc(S(=O)(=O)N=C2C=CC(=O)C=C2)cc1", "inhibition": "20% (inactive)"}, {"smiles": "O=C(N/N=C/c1ccc(I)cc1)C1CC(=O)N(c2ccccc2)C1", "note": "(stereo unspecified)", "inhibition": "9% (inactive)"}, {"smiles": "O=C(/C=C\\c1ccc(-c2cc(Cl)ccc2Cl)o1)c1ccccc1", "inhibition": "40% (inactive)"}, {"smiles": "O=S(=O)(Nc1cccc(I)c1)c1ccc2ccccc2c1", "inhibition": "52% (active)"}, {"smiles": "Cc1sc(NC(=O)/C=C/c2ccc(Cl)cc2Cl)c(C(N)=O)c1C", "inhibition": "26% (inactive)"}, {"smiles": "COC(=O)c1sccc1NS(=O)(=O)c1ccc(Cl)cc1", "inhibition": "70% (active)"}, {"smiles": "Cc1cc(C)c2oc(-c3ccc(C)c(NC(=S)NC(=O)c4cccc(F)c4)c3)nc2c1", "inhibition": "0% (inactive)"}, {"smiles": "O=C1NC(=S)N/C1=C\\c1ccc(-c2cc([N+](=O)[O-])ccc2Br)o1", "inhibition": "50% (active)"}, {"smiles": "C=CCNc1nc(-c2ccc(Cl)cc2)nc2ccccc12", "inhibition": "8% (inactive)"}, {"smiles": "COc1ccc(C(=O)Nc2ccc3nn(-c4ccc(C)c(Cl)c4)nc3c2)cc1[N+](=O)[O-]", "inhibition": "53% (active)"}, {"smiles": "NC1=NC(=O)/C(=C/c2ccc(OC(=O)c3ccc(Cl)c(Cl)c3)cc2)S1", "inhibition": "18% (inactive)"}, {"smiles": "O=C(/C=C/c1ccccc1Cl)c1c(-c2ccccc2)c2cc(Br)ccc2[nH]c1=O", "inhibition": "49% (inactive)"}]}]}
